The text below walks through data of PubChem BioAssay (NCATS).

Test in all cases: qHTS profiling for inhibitors of Plasmodium falciparum proliferation (AID 504749); note: nearly all actives have a fitted effect of over 60% in size
Holding throughout (settings): P. falciparum in erythrocytes, SYBR Green DNA, 72 h; series mostly up to 28.7 µM
(qHTS replaces the single test concentration by a dilution series.)

Test [1] deals with CP266. In a few lines: (§1)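 P. falciparum-infected erythrocytes (0.3% parasitemia, 2.5% hematocrit) incubated with compound 72 h at 37 C, 5% CO2. Parasite DNA detected by SYBR Green after lysis, overnight at room temperature; normalised to 0.29 uM artemisinin and DMSO.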
In test [2] the test system is CP268. The method in brief: as §1
The subject of test [3] is CP269. The method in brief:
as §1

Test [4] concerns CP286. In a few lines: as §1
For test [5], the system named is CP291. In a few lines:
as §1

Test [6] deals with CP297. In a few lines: as §1
In test [7] the test system is CP315. The method in brief:
as §1

Test [8] concerns CP329. In a few lines: as §1
For test [9], the system named is CP335. In a few lines:
as §1

Test [10] relates to DFO2036. In a few lines:
as §1

Test [11] relates to DIV17. In a few lines: as §1
Test [12] relates to DIV30. The method in brief: as §1
Test [13] deals with CP260. In a few lines: as §1
Test [14] relates to CP262. The method in brief:
as §1

In test [15] the test system is CP265. The method in brief:
as §1

Test [16] has as its system DIV14. In a few lines:
as §1

The subject of test [17] is CP252. The method in brief: as §1
Test [18] has as its system CP256. The method in brief: as §1
Test [19] has as its system CP305. The method in brief: as §1
For test [20], the system named is CP325. In a few lines: as §1

SMILES strings stand for the structures. Results filed as inconclusive are left out. The source made the active and inactive calls. Calls come from the whole dose curve; as a rule, active = well fitted inhibition curve with a large enough effect; inconclusive = small, poorly fitted or top-dose-only effect; inactive = flat fitted curve, though single readings scatter.
Potency is the fitted concentration of half-maximal effect.

Regarding `C[n+]1cc2c3c(ccc2c2ccc4cc5c(cc4c21)OCO5)OCO3`, the Potency result in test [1], in test [2], in [3], in test [4], in test [5] and in test [6] was “inactive” throughout. In addition, the Potency entry in [7], in [8], in [9], in test [10], in [11] and in test [12] was “inactive” in each case.

Consider `O=C(CCCN1CCC(O)(c2cccc(C(F)(F)F)c2)CC1)c1ccc(F)cc1`, for which the Potency in test [13] is 11.2 µM (active); in test [14], 10.7 µM (active); in test [15], 10 µM (active); in test [4], 10 µM (active); in test [9], 9.53 µM (active); in test [10] it was 10 µM (active). The Potency is 6.75 µM (active) in [16] and 13.5 µM (active) in test [11].

Regarding `CCn1cc(C(=O)O)c(=O)c2cc3c(cc21)OCO3`, the Potency result in test [17], in [18], in [14], in test [15], in test [1] and in [2] was “inactive” in each case. The Potency entry in test [3], in [4], in [5], in test [6], in test [19] and in [7] was “inactive” throughout. Further, the Potency entry in test [20], in [8], in [9], in test [10], in [16] and in [12] was “inactive” throughout.

`CC(C)(C)c1ccc(C(=O)CCCN2CCC(OC(c3ccccc3)c3ccccc3)CC2)cc1`: the Potency in [17] is 10 µM (active); in [13], 10 µM (active); in test [3], 7.57 µM (active); in test [4], 8.91 µM (active); in test [19], 10.7 µM (active); in [9], 6.75 µM (active). The Potency result in test [7] was “inactive”.

On to `CC1=NS(=O)(=O)c2cc(Cl)ccc2N1`, for which the Potency result in test [13], in test [14], in [15], in test [1], in test [2] and in [3] was “inactive” throughout. For the same molecule, the Potency entry in [4], in test [5], in [6], in test [19], in [7] and in test [20] was “inactive” in each case. The Potency result in [8], in test [9], in [10], in test [16], in [11] and in test [12] was “inactive” each time.

On to `OC(CCN1CCCCC1)(c1ccccc1)C1CCCCC1` (stereo not drawn), for which the Potency result in test [17], in test [18], in test [14], in [1], in [2] and in test [3] was “inactive” in each case. Further, the Potency result in test [4], in [6], in [19], in test [7], in [20] and in test [8] was “inactive” throughout. For the same molecule, the Potency entry in test [10] was “inactive”.

Take `COC(=O)[C@@H](N)Cc1ccc(O)c(O)c1`: the Potency result in [17], in test [18], in test [13], in test [15], in test [1] and in [2] was “inactive” each time. The Potency entry in [4], in test [5], in test [6], in test [19], in test [7] and in test [20] was “inactive” each time. Further, the Potency result in [8], in test [10] and in test [12] was “inactive” each time.

Consider `c1cc(CN2CCCCC2)cc(OCCCNc2nc3ccccc3s2)c1`, for which the Potency entry in test [14] was “inactive”.

For the molecule `CN(C)CCCN1c2ccccc2Sc2ccc(C(F)(F)F)cc21`, the Potency entry in test [17], in test [18], in test [14], in [15], in [1] and in test [2] was “inactive” throughout. For the same molecule, the Potency result in test [3], in test [5], in test [6], in [19], in test [7] and in test [20] was “inactive” each time. The Potency result in test [8] was “inactive”. Also, the Potency in test [16] is 6.75 µM (active); in [11], 5.36 µM (active).

Take `CC1=C(C)C(=O)C(CCCCC#CCCCC#CCO)=C(C)C1=O`: the Potency in test [15] is 10 µM (active); in test [4], 11.2 µM (active); in [6], 15.1 µM (active); in test [9], 13.5 µM (active); in test [16], 5.36 µM (active); in test [11] it was 6.01 µM (active). In test [12], the Potency was 7.57 µM (active).

On to `COc1ccc(CCN(C)CCCC(C#N)(c2cc(OC)c(OC)c(OC)c2)C(C)C)cc1OC` (stereo not drawn), for which the Potency result in [15] and in test [1] was “inactive” throughout. Also, the Potency in [11] is 13.5 µM (active).

Take `CCn1ccnc1CC1COc2ccccc2O1` (stereo not drawn): the Potency result in test [17], in test [18], in test [14], in [15], in test [1] and in test [2] was “inactive” in each case. The Potency result in [3], in test [4], in test [5], in [6], in test [19] and in test [7] was “inactive” throughout. Besides, the Potency result in test [20], in test [8], in test [9], in test [10], in [16] and in test [11] was “inactive” throughout. For the same molecule, the Potency result in test [12] is “inactive”.

For `C=CCc1ccccc1OCC(O)CNC(C)C` (stereo not drawn), the Potency entry in test [14] and in test [1] was “inactive” each time. Also, the Potency in test [16] and in [11] was 8.49 µM (active) each time.

In the case of `CN1C[C@H](C(=O)N[C@]2(C)O[C@@]3(O)[C@@H]4CCCN4C(=O)[C@H](Cc4ccccc4)N3C2=O)C[C@@H]2c3cccc4[nH]cc(c34)C[C@H]21`, the Potency in test [2] was 15.1 µM (active); in test [3], 8.49 µM (active); in test [5], 16.9 µM (active); in test [6] it was 4.26 µM (active); in [20], 12 µM (active); in [9], 8.49 µM (active). Further, the values for the Potency in test [16], in test [11] and in [12] were 0.675 µM (active), 0.426 µM (active) and 0.757 µM (active), respectively.

Turning to `CN(C)CCN(Cc1cccs1)c1ccccn1`, the Potency result in [14] and in test [7] was “inactive” throughout. In addition, the Potency is 10 µM (active) in [15]; 3.38 µM (active) in test [6]; 8.49 µM (active) in test [9]; 6.75 µM (active) in test [16]; 6.01 µM (active) in test [11].

Turning to `Brc1c(NC2=NCCN2)ccc2nccnc12`, the Potency entry in [17], in test [18], in test [14], in test [1], in [2] and in test [3] was “inactive” throughout. Also, the Potency result in [4], in test [5], in test [6], in test [19], in [7] and in test [20] was “inactive” each time. Besides, the Potency entry in [8], in test [10] and in [12] was “inactive” each time.

For `CC(C)COCC(CN(Cc1ccccc1)c1ccccc1)N1CCCC1` (stereo not drawn), the Potency entry in [17], in test [18], in test [14], in test [15], in test [1] and in test [20] was “inactive” in each case. In addition, the Potency entry in test [8], in test [16] and in [11] was “inactive” throughout.

In the case of `Cc1ccc(Cl)c(Nc2ccccc2C(=O)O)c1Cl`, the Potency entry in test [17], in test [18], in test [14], in test [15], in test [1] and in test [2] was “inactive” throughout. The Potency result in [3], in [4], in test [5], in [6], in test [19] and in test [20] was “inactive” throughout. The Potency entry in test [8], in test [9], in [10], in test [16], in test [11] and in test [12] was “inactive” in each case.
